Reference: PubChem BioAssay
Values without a mark were called inactive. Active and inactive are the calls of the source.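 How the source made its calls: active means compounds lowering colon cancer cell viability after pretreatment blocking the GSK3B kinase; inactive means the rest.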

Experiment: growth inhibition of GSK3B-pretreated HCT116 cells – cell-based, CellTiter-Glo, 0.2 to 20 µM (AID 1117336)
Conditions: HCT116 viability after GSK3B inhibitor, at 20 µM, stronger effect = higher value

Compound | viability decrease
CC(C)(C)c1ccc(C(O)CCCN2CCC(C(O)(c3ccccc3)c3ccccc3)CC2)cc1 (stereo not given) | 101% (active)
O=C(NCC1CCCCN1)c1cc(OCC(F)(F)F)ccc1OCC(F)(F)F (stereo not given) | -3.9%
O=C(O)COCCN1CCN(C(c2ccccc2)c2ccc(Cl)cc2)CC1 (stereo not given) | -8.4%
CC(C)c1c(C(=O)Nc2ccccc2)c(-c2ccccc2)c(-c2ccc(F)cc2)n1CC[C@@H](O)C[C@@H](O)CC(=O)O | 95.5% (active)
Cc1ccc(/C(=C\CN2CCCC2)c2ccccn2)cc1 | -2.3%
CC(C)(C)CC(C)(C)c1ccc(OCCOCC[N+](C)(C)Cc2ccccc2)cc1 | 102% (active)
Clc1ccccc1CN1CCc2sccc2C1 | 13.8%
C[N+]1(C)CCC(OC(=O)C(O)(c2ccccc2)C2CCCC2)C1 (stereo not given) | -4%
CN1[C@@H]2CC(OC(=O)[C@H](CO)c3ccccc3)C[C@H]1[C@@H]1O[C@@H]12 (stereo not given in full) | 1%
CC(C)(C(=O)O)c1ccc(C(O)CCCN2CCC(C(O)(c3ccccc3)c3ccccc3)CC2)cc1 (stereo not given) | 1.3%
CC(C)n1c(/C=C/[C@@H](O)C[C@@H](O)CC(=O)O)c(-c2ccc(F)cc2)c2ccccc21 | 97.8% (active)
CN(C)C(=N)N=C(N)N | -7%
O=C(O)c1cn(C2CC2)c2cc(N3CCNCC3)c(F)cc2c1=O | -4.5%
COc1ccc(-c2nc3ccc(C4=NNC(=O)CC4C)cc3[nH]2)cc1 (stereo not given) | 18.3%
O=S(=O)(c1cccc2cnccc12)N1CCCNCC1 | 18.1%
CS(=O)(=O)c1ccc([C@@H](O)[C@@H](CF)NC(=O)C(Cl)Cl)cc1 | -7.1%
C[C@@H](O[C@H]1OCCN(Cc2n[nH]c(=O)[nH]2)[C@H]1c1ccc(F)cc1)c1cc(C(F)(F)F)cc(C(F)(F)F)c1 | 99% (active)
NCCCC(O)(P(=O)(O)O)P(=O)(O)O | 6.9%
CC1(C)[C@H](C(=O)O)N2C(=O)C[C@H]2S1(=O)=O | 0.3%
O=C(O)CCn1c2c(c3ccccc31)C[C@H](NS(=O)(=O)c1ccc(F)cc1)CC2 | 8.7%
